High-throughput results from PubChem BioAssay.
Sampled rows, rich in hits. Any-hit rate of the full collection: about 2.4%.
FEN1 inh: inhibitors of human flap endonuclease 1 | P39748 | Recombinant FEN1 flap cleavage, fluorescence, 15 min | Potency, µM (top dose mostly 114 µM), without a hit: at the top dose activity change, negative = inhibition, most hits filed as inhibitors | 390,000 tested, 0.35% active; further: on the % scale 0 is the no-effect control and ±100 the full control effect; nearly all actives have a fitted effect of over 65% in size
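Potency values derive from four-parameter Hill fits of normalized qHTS data. The reaction used 10 nM FEN1 preincubated 15 min at room temperature with compound, then 50 nM DNA substrate, read at 0 and 15 min.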
POLI inh: inhibitors of human DNA polymerase iota; Potency, µM (highest dose often 115 µM), for the others: top-dose activity, negative = inhibition, hits mostly inhibitors; Pol iota fluorescent replication assay, 10 min; Q9UNA4; 390,000 tested, 1% active
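Pol iota at 10 nM preincubated 15 min with compounds at room temperature; reaction started with fluorescent substrate, 50 nM final. Fluorescence read kinetically at 0 and 10 min; buffer-only wells as negative control.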
Tb PGK inh: T. brucei PGK inhibition. P07378. 380,000 tested, 0.043% active. PGK/GAPDH coupled, Kinase-Glo luminescence, 60 min. AID 602233. Potency, µM (top dose mostly 57.5 µM), without a hit: top-dose activity change, negative = inhibition, hits mostly inhibitors; further: on the % scale 0 is the no-effect control and ±100 the full control effect; nearly all actives have a fitted effect of over 60% in size
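Recombinant glycosomal PGK reaction used 1,3-bisphosphoglycerate generated in-well by GAPDH (100nM final) in 100mM TEA pH 7.6, 5mM MgCl2, 0.01% Tween-20. After 60 minutes at room temperature, ATP was read by Kinase-Glo Plus luminescence end-point.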
POLK inh: blocks human DNA polymerase kappa activity. 400,000 tested, 0.53% active. Potency, µM (highest dose often 107 µM), inactives show at the top dose activity, negative = inhibition, actives largely listed as inhibitors. purified Pol kappa, fluorescent DNA synthesis assay, 10 min. Q9UBT6; further: on the % scale 0 is the no-effect control and ±100 the full control effect
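Here, compound and 10 nM enzyme are combined for 15 min at room temperature; adding 50 nM substrate (final) starts DNA synthesis, tracked by fluorescence at 0 and 10 min against buffer-only wells.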
POLH inh: DNA polymerase eta (human) inhibition; Q9Y253; Potency, µM (titrated, usually from 114 µM), without a hit: at the top dose activity change, negative = inhibition, usual class: inhibitors; 390,000 tested, 1.2% active; recombinant Pol eta, fluorescent DNA replication assay; further: on the % scale 0 is the no-effect control and ±100 the full control effect
Target sequence (Q9Y253 whole entry, looked up): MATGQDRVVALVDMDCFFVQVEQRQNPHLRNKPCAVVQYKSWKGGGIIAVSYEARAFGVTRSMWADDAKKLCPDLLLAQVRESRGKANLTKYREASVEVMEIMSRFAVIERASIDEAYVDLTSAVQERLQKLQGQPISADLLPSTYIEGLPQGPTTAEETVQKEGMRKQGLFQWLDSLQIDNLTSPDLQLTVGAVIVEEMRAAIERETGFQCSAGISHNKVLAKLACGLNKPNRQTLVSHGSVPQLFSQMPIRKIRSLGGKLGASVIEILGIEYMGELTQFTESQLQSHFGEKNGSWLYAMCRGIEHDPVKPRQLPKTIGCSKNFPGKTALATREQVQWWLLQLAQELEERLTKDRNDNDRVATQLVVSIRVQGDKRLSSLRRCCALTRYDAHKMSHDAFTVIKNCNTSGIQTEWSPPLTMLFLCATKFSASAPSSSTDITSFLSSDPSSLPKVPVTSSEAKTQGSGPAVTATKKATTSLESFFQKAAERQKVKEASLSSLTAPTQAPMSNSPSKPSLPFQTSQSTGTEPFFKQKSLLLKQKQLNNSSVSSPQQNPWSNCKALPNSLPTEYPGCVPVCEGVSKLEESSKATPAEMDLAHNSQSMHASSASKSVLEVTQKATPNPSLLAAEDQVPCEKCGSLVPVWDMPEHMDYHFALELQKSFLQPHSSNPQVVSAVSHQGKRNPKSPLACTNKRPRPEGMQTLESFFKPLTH
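Pol eta (10 nM) was preincubated with compounds for 15 min at room temperature, after which fluorescent replication substrate (50 nM final) was added to start the reaction. Fluorescence was read kinetically at 0 and 10 min.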
POLB inh: DNA polymerase beta (human) inhibition. AID 485314. P06746. Potency, µM (top dose mostly 114 µM), for the others: at the highest dose activity change, negative = inhibition, actives largely listed as inhibitors. Pol beta primer extension/strand displacement, fluorescence kinetic. 340,000 tested, 1.3% active; further: on the % scale 0 is the no-effect control and ±100 the full control effect
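Pol beta (10 nM) was preincubated with compound for 15 min at room temperature. The reaction was then started with 50 nM substrate and read immediately and after a further 10 min at room temperature.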
An asterisk follows results filed as active; i = inactive; ? = inconclusive; . = no result shown; [ ] = dose if it differs, or a comment. The call rests on the fitted dose curve; in most records, active means well fitted curve in the direction sought with a large enough effect; inconclusive means small, poorly fitted or top-dose-only effect, or another doubt; inactive means no such curve, though single readings can be large; an effect the other way counts as inactive or inconclusive. Potency means the concentration at half of the fitted maximal effect.

SMILES | FEN1 inh | POLI inh | Tb PGK inh | POLK inh | POLH inh | POLB inh
O=C(NC(=S)Nc1cccc(S(=O)(=O)NC2=NCCC2)c1)c1cc(-c2ccco2)nc2ccccc12 | -10.0% | 28.2µM* | 5.5% | ? | ? | 39.8µM*
O=C1c2ccccc2C(=O)N1c1cccc(O)c1 | -2.4% | 14.0% | . | 1.7% | . | .
Cc1ccc(NS(=O)(=O)c2cnc(N)nc2)c(C)c1 | 4.9% | 4.1% | -0.4% | -7.7%[60.1 µM] | -10.4% | 3.1%
O=C(CSc1cccc2cccnc12)N/N=C/c1cccc(O)c1 | 14.8% | -8.1% | 4.8% | -23.6% | 7.5% | -9.6%
O=c1c2cc(N3CCOCC3)ccc2[nH]c(=S)n1Cc1cccc(Cl)c1 | -3.0% | -6.3% | -16.0% | 5.9% | -7.0% | 8.1%
O=C(/C=C/c1ccco1)Nc1nc(-c2ccccn2)cs1 | 17.8µM* | ? | -10.5% | 31.6µM* | ? | 25.1µM*
Cc1oc2ccc(O)c(CN(C)Cc3ccccc3)c2c1C(=O)Nc1cccc(Cl)c1C | -18.1% | -4.8% | -2.0% | -7.9% | -4.2% | 8.1%
CC(=O)Nc1cc(NC(C)=O)cc(C(=O)OCC(=O)c2ccc3c(c2)NC(=O)CO3)c1 | -3.7% | ? | -9.7% | -11.9% | -20.4% | .
Cc1ccc(C(=O)N/C(=C/c2ccco2)C(=O)O)cc1 | -5.8% | 5.6% | -1.3% | -17.8% | -9.7% | 1.9%
Cc1cccc(/C=N/n2c(-c3cc(-c4ccccc4)n[nH]3)n[nH]c2=S)c1 | -8.3% | 4.0% | 2.1% | -4.5% | -3.9% | 56.2µM*
Cc1ccc(-c2nc3cnccn3c2Nc2ccc(C(C)C)cc2)o1 | -29.1% | ? | . | -36.8% | . | .
Nc1cccc(/C=C2\C=Cc3ccccc32)c1 | 10.6% | ? | . | -28.3% | . | .
CC(=O)Oc1c2occc2cc2ccc(=O)oc12 | -15.4% | ? | -0.2% | ? | ? | 50.1µM*
CC(=O)Nc1cccc(NC(=O)Nc2cccc(Cl)c2C)c1 | -17.0% | 10.4% | 4.6% | -23.5% | -8.9% | 44.7µM*
Cc1ccc(/C=C2\SC(=S)N(c3cccnc3)C2=O)o1 | -24.9% | ? | -4.5% | 50.1µM* | -15.8% | 3.4%
CC1CN(C2=Nc3cccc4cccc2c34)CC(C)O1 (configuration not stated) | -5.4% | 25.1µM* | -5.7% | 12.4% | -7.4% | 19.1%
Cc1ccc2c(c1)C1OCCC1C1N2C(=O)C2C(C(=O)O)C3C=CC21O3 (configuration not stated) | -0.6% | ? | -12.2% | -29.7% | ? | 39.8µM*
CCCNC(=O)c1ccc2c(=O)c(O)c(-c3ccc(C)cc3)[nH]c2c1 | ? | 21.2% | 8.1% | -5.1% | -0.3% | 4.1%
CCc1ccc(NS(=O)(=O)c2ccc3[nH]cc(C(=O)N4CCc5ccccc54)c(=O)c3c2)cc1 | -18.4% | -65.2% | -3.7% | ? | ? | 17.8µM*
CCOC(=O)c1c(C)[nH]c(=S)c(C#N)c1-c1ccc(Cl)cc1 | -0.5% | 79.4µM* | -7.7% | -26.9% | -21.3% | 1.8%
C[C@H]1CC2[C@@H]3CCC4=CC(=O)C=C[C@]4(C)[C@@]3(F)[C@@H](O)C[C@]2(C)[C@@]1(O)C(=O)CO (some centres not stated) | . | ? | . | . | -1.4%[57.1 µM] | -13.6%[57.1 µM]
CCCCCCCCOc1c(OC)cc(/C=C/C(=O)N2CCN(c3ccc(C)c(C)c3)CC2)cc1OC | . | . | . | -17.6%[12 µM] | . | .
COc1cc(NC(=O)Cc2c(C(=O)O)c(C)cn2C)cc(OC)c1 | 21.0% | 19.2% | 6.3% | -8.8%[60.1 µM] | -6.8% | -14.2%
Cc1ccc(C(=O)CC(SCC(=O)O)c2ccc([N+](=O)[O-])cc2)cc1 (configuration not stated) | 25.6% | 10µM* | -9.9% | 3.0% | -25.5% | -7.4%
CC1=CC(C)(C)NC(=S)N1c1cccc2cc(S(=O)(=O)O)ccc12 | ? | ? | -7.3% | -18.2% | 12.6µM* | 50.1µM*
SMILES | FEN1 inh | POLI inh | Tb PGK inh | POLK inh | POLH inh | POLB inh
O=C(O)c1ccccc1-c1ccccc1C(=O)Nc1ccc2c(c1)[nH]c(=O)c1ccccc12 | -4.7% | 232.0% | -6.5% | -10.0% | 50.1µM* | 12.0%
Cc1ccc(S(=O)(=O)N(CC(=O)N2CCc3ccccc3C2)c2ccc(C)c(C)c2)cc1 | -11.5% | -26.2% | -2.0% | -15.9% | -15.8% | -1.2%
O=c1cc(/N=C/c2coc3c(ccc4ccccc43)c2=O)[nH]c(=S)[nH]1 | -31.9% | ? | -1.8% | ? | ? | 22.4µM*
COc1ccc(C(=O)N2CCC[C@@]3(CCN(Cc4ccc(C#N)cc4)C3)C2)cc1 | . | . | . | 12.4%[60.1 µM] | . | .
O=C(CCC(=O)Nc1ccccc1)N/N=C/c1ccncc1 | 0.4% | 9.0% | i | 8.6% | 7.1% | 20µM*
COc1cc2c(NC3CCN(C)CC3)nc(N3CCCN(C)CC3)nc2cc1OCCCCC(N)=O | ? | -2.3% | . | -1.9% | . | .
COc1cc(C(=O)NS(=O)(=O)c2ccccc2C)ccc1Cc1cn(C)c2ccc(NC(=O)OC3CCCC3)cc12 | . | . | . | ? | . | 56.2µM*
CC(C)CNC(=O)COC(=O)c1c2c(nc3ccccc13)/C(=C/c1cccs1)CC2 | 6.5% | ? | -1.1% | -7.6% | ? | 17.8µM*
Cc1cc(O)ccc1N=Cc1c(C(F)(F)F)[nH][nH]c1=O | ? | 8.91µM* | . | -5.3% | -1.4% | 14.1µM*
Cc1cccc(NC(=O)c2ccc3c(O)c(S(=O)(=O)c4ccccc4)c(=O)[nH]c3c2)c1C | -5.0% | 32.2% | -11.5% | -14.3% | 4.2% | -9.5%
OCCCn1c(CCNc2nc(-c3ccc(Cl)cc3)cs2)nc2cc(C(F)(F)F)ccc21 | 0.0% | 10.5% | -1.8% | -10.8% | -23.4% | .
Cc1ccc2nc(Cl)c(C3CC(c4ccco4)=NN3C(=O)CCCC(=O)O)cc2c1 (configuration not stated) | -13.0% | 15.8µM* | 0.7% | 35.5µM* | ? | -3.7%
C(=C1C=c2ccccc2=C1)c1ccc(N=Nc2ccc(C=C3C=c4ccccc4=C3)cc2)cc1 | 1.9% | 2.6% | . | -12.5% | . | .
O=Cc1ccc2[nH]ccc2c1 | 0.7% | 15.2% | . | 9.3% | . | .
CC(C)c1ccc(NC(=O)CSC2=Nc3ccccc3C3=NC(CC(=O)NCc4ccc(F)cc4)C(=O)N23)cc1 (configuration not stated) | -9.2% | -2.7% | -7.4% | -4.8%[60.1 µM] | 3.9% | -0.2%
CCCCC[C@@H](/C=C/C1C(=O)C=C[C@H]1C/C=C\CCCC(=O)O)OC(C)=O (some centres not stated) | 5.0% | ? | -0.4% | -18.6% | 44.7µM* | .
O=C1NN(c2cccc(Br)c2)C(=O)/C1=C\c1ccc(O)cc1 | -16.7% | ? | i | -2.9% | ? | ?
O=C(/C=C/c1ccccc1)Nc1cc(NC(=O)/C=C/c2ccccc2)cc(C(=O)O)c1 | ? | 12.0% | -7.7% | -3.1% | 50.1µM* | -21.6%
O=C(Cn1c(=O)n(Cc2ccco2)c(=O)c2c3c(sc21)CCCCC3)c1ccccc1 | 4.9% | ? | i | -35.5% | ? | 10µM*
COc1ccccc1N1CCN(S(=O)(=O)CCNC(=O)COc2ccc(C(C)C)cc2)CC1 | 5.7% | 17.5% | -4.3% | -4.2%[60.1 µM] | -27.6% | ?
O=C(Cc1cccs1)Nc1nnc(-c2ccc(F)cc2)s1 | -5.6% | 12.5% | -7.3% | -8.9% | -6.6% | 12.0%
